From PubChem
aSyn UTR act = Activators via SNCA 5'UTR binding, MLPCN | 7.1% of 300,000 active | activity score, % (tested at 7.5 µM), hits read low | AID 1814 | alpha-synuclein 5'UTR reporter, activators screen; in the data active = activity score below about -60%
Hits are given with their value; i = inactive. These entries were drawn from the full list.

SMILES | aSyn UTR act
Cc1cc(NO)nc(-c2ccc(Br)cc2)n1 | -278
O=C(CCl)NC(Cc1ccccc1)c1ccccc1 (stereo not drawn) | i
COC(=O)c1cnc(SCc2ccc(C)cc2)n1C | -81
C/C(=N/N=C(\C)c1ccccc1O)c1ccccc1O | -115
CCCCN(CC)C(=O)c1cc2cc3ccc(OC)cc3nc2o1 | -111
Clc1ccc(OCCSc2ncccn2)cc1 | -160.2
CCOc1ccc(C(=O)N/N=C/c2ccccc2[N+](=O)[O-])cc1 | -125.9
O=C(NC(c1ccccc1)c1cc(Cl)c2cccnc2c1O)c1cccnc1 (stereo not drawn) | i
COc1ccc(N(C(=O)c2cnccn2)C(C(=O)NCc2ccccc2)c2ccc(O)cc2)cc1 (stereo not drawn) | -76
CCC(Sc1nncn1C)C(=O)Nc1nnc(-c2ccccc2Cl)s1 (stereo not drawn) | -63.9
COc1cccc(C(=O)NC(=O)Nc2cc(C)on2)c1 | -94
COc1ccc(-c2cc(C(=O)Nc3ccc(C)cc3)no2)cc1 | -70.8
CC(C)C(=O)Nc1nnc(NC(=S)Nc2ccccc2)s1 | -126.6
COc1ccc(/C=C/C(=O)c2cc3c(cc2N)OCO3)cc1 | -183
CCOc1cc(CNc2ccc(N3CCCC3)cc2)cc(Cl)c1OC | -67
COc1cccc(N(C(=O)c2cccs2)c2nc3ccccc3s2)c1 | -154
CC(C)CC(=O)Nc1ccc2oc(-c3ccncc3)nc2c1 | -74
Cc1cc(CNC(=O)c2cccc(OC3CCN(S(=O)(=O)N(C)C)CC3)c2)on1 | -139
O=C(Nc1ccc(Br)cc1Cl)c1cnccn1 | -70
NNC(=O)c1[nH]c2ccccc2c1-c1ccccc1 | i
Cc1cccc(NC(=O)Nc2cccc(C#N)c2)n1 | -170.3
Cc1ccc2c(c1)OC(c1ccc3c(c1)OCCO3)CC2=O (stereo not drawn) | -151.0
OC1(c2ccc(Cl)cc2)CCN(Cc2cn[nH]c2-c2ccccc2)CC1 | i
Cc1ccc(NC(=O)Nc2ccc3c(c2)nc(C)n3C)cc1C | -127
O=C(O)c1cc(N/N=C/c2ccc(OCc3ccccc3)cc2)ccc1Cl | -172
SMILES | aSyn UTR act
O=C(CSc1ccccc1)Nc1ccc2sccc2c1 | -78
COc1ccc2nc(NC(=O)CN3CCOCC3)sc2c1 | -63
CC(=O)c1ccc(NC(=O)C(C)OC(=O)c2ccc3c(c2)nc(C)n3-c2ccccc2)cc1 (stereo not drawn) | -91.0
C/C(=N\NC(=O)c1ccoc1C)c1ccc(Br)s1 | -65
O=[N+]([O-])c1ccc(O)c(C2=NNC(c3ccccc3F)C2)c1 (stereo not drawn) | -122
COc1ccc(NC(=O)c2ccc3ncsc3c2)cc1 | -168
O=C(N=Nc1c(O)[nH]c2ccccc12)c1cccs1 | -74.3
CCOC(=O)c1ccc2[nH]c3c(c2c1)CCCCC3=O | -101.6
O=c1cc(-c2cccc(Br)c2)oc2cccc(O)c12 | -141
O=C1C(=O)N(c2ccccc2)C(c2ccccc2[N+](=O)[O-])/C1=C(\O)c1ccccc1 (stereo not drawn) | -93
O=c1[nH]c(N/N=C/c2ccc(O)cc2)nc2ccccc12 | -158
O=C(OCc1cccc(F)c1)c1ccc2c(c1)-c1ccccc1C2=O | -68
COc1cc(-c2cc(=O)c3c(O)c(OC)c(OC)c(O)c3o2)ccc1O | i
CCSc1nc(N)c2c3c(sc2n1)CCC3 | -89.4
Clc1ccc(Cl)c(OCc2cc(-c3ccccc3Cl)on2)c1 | -154.8
COc1cccc(OC)c1OCCCOc1cccc2cccnc12 | -106
O=C(CCN1C(=O)C2CCCCC2C1=O)Nc1nc(-c2ccccc2)cs1 (stereo not drawn) | -65
Cc1cc(C(=O)COC(=O)c2ccc[nH]c2=O)c(C)n1C1CC1 | -99
Cc1ccccc1Cn1cc(NC(=O)c2noc(C(C)C)c2[N+](=O)[O-])cn1 | i
CCC(C)OC(=O)c1[nH]c2c(c1C)C(=O)CC(c1ccc(N(C)C)cc1)C2 (stereo not drawn) | -92
CN(C)c1ccc(/C=C(\C#N)C(=O)NCc2ccco2)cc1 | -102
O=C(CCl)NN1C(=O)NC2(CCCCC2)C1=O | -76
COc1ccc(N/C=C/C(=O)c2ccc(Cl)cc2)cc1 | -105
NNc1nc2c(-c3ccc(Cl)cc3)nnn2c2ccccc12 | -92
O=C(Nc1nnc(/C=C/c2ccccc2)s1)c1ccco1 | -83
SMILES | aSyn UTR act
O=C(Nc1ccc2[nH]ccc2c1)c1cccs1 | -105
CCC(C)(C)c1ccc(Oc2cccc(C(=O)O)c2)cc1 | -94.6
CCC1=Nc2cc(C(=O)NCC3CCCO3)ccc2Sc2ccc(Cl)cc21 (stereo not drawn) | -74
CC(C)CN=c1cc(-c2ccccc2)oc2ccc(Cl)cc12 | -123
CN1CCc2c(sc3c2C(=O)NC(c2cccc(OC(=O)c4cccs4)c2)N3)C1 (stereo not drawn) | -108.0
COc1ccc(/C=c2/sc3n(c2=O)C(c2ccccc2OC)C2=C(N=3)c3ccccc3CC2)cc1O (stereo not drawn) | i
Cc1ccc(Nc2ccc(NCc3ccccc3)nn2)cc1C | -87
CC(=O)Nc1ccc(OCc2cccc3ccccc23)cc1 | i
N/C(=N\OC(=O)c1ccc2c(c1)OCO2)c1cccc([N+](=O)[O-])c1 | -132.7
Cc1cc(/C=N/NC(=O)c2ccccc2F)c(C)n1-c1ccccc1 | -133
NC(=O)CN1C(=O)C(O)(CC(=O)/C=C\c2ccc3c(c2)OCO3)c2ccccc21 (stereo not drawn) | -70
OCc1nc2ccccc2n1CCCOc1ccc(Br)cc1 | -104
O=[N+]([O-])c1cc(S(=O)(=O)/N=C(/c2ccccc2)N2CCOCC2)ccc1Cl | -83
CCc1c(C(=O)Nc2ccc(OC)cc2)[nH]c(C)c1C(C)=O | -93
CCCn1c(-c2cccc([N+](=O)[O-])c2)nc2c1c(=O)[nH]c(=O)n2Cc1ccccc1 | i
CSCCNC(=O)c1ccc(C(C)(C)C)cc1 | -84
Cc1nc(NC(=O)Nc2ccc(Cl)cc2)sc1C | -164
Fc1ccc(OCc2cc(-c3ccccc3)no2)cc1 | -149
Cn1cccc1/C=N/NC(=O)c1ccccn1 | -70.9
C/C(=N/NC(=O)c1ccc2c(c1)OCO2)c1ccc(NC(=O)C(F)(F)F)cc1 | -127.2
CSC1=NSC2=NC(=O)/C(=C\c3cccs3)C(=N)N12 | -199
Cc1ccc2c(C(=O)CSc3ccccc3)c(C)[nH]c2c1 | -109
CCC/C=N/Nc1nc2ccccc2s1 | -244
Cc1ccc2[nH]c(=O)c(-c3nc4ccccn4c3NCc3ccco3)cc2c1 | -100
Cc1cccc(CS(=O)(=O)c2ncc(Cl)c(C(=O)Nc3nnc(C(C)C)s3)n2)c1 | -98
SMILES | aSyn UTR act
COc1ccc(NC(=O)c2cc3ccccc3cc2OC)cc1OC | -70
CC1(C)Cc2nc3nc(SCC(=O)Nc4ccccc4)nc(N)c3cc2CO1 | -68
Cc1ccccc1NC(=O)OCc1ccccc1 | -84.4
O=C(COc1ccc(F)cc1)Nc1nccs1 | -90.8
O=C(Nc1nc(-c2ccccn2)cs1)c1cc(Cl)ccc1[N+](=O)[O-] | i
CCCOc1cccc(-c2cc(C(=O)NNC(=S)NCC)c3ccccc3n2)c1 | -114.2
O=C(Nc1nccs1)c1ccc(-c2ccccc2[N+](=O)[O-])o1 | -135
O=C(Oc1ccc(-c2cnc3ccccc3n2)cc1)c1ccc(Br)o1 | -117
Cc1ccc(C(=O)N2CCN(c3ccc(NC(=S)NC(=O)c4cccs4)cc3)CC2)cc1 | i
Cc1cccc(OCc2cc(-c3ccccc3)no2)c1C | -112
CCC(=O)Nc1cc(C(=O)OCC(=O)c2ccccc2)ccc1C | -88
CC(=O)c1ccc(NC(=O)CSc2nc(N3CCOCC3)nc(N3CCOCC3)n2)cc1 | -72.7
